Results: PubChem BioAssay (NCATS)
Records with an inconclusive call do not appear. Values without a mark were called inactive. Calls of active or inactive are those of the source. Calls follow the shape of the dose curve; as a rule, active = well fitted cell-killing curve with a large enough effect; inconclusive = small, poorly fitted or top-dose-only effect, or effect the other way; inactive = no such curve, though single readings can be large or run the other way.
Potency is read from the fitted curve at half-maximal effect.

Test: Viability qHTS for spleen associated tyrosine kinase inhibitor (SYKi) drug resistant MV4-11 cells (AID 1963824); also: nearly all actives have a fitted effect of over 35% in size
Conditions: SYKi-resistant MV4-11 viability, CellTiter-Glo, 72 h; series mostly up to 45 µM
Outline: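 CellTiter-Glo luminescence, read 10 min after reagent addition, reports viability after a 72 hr compound exposure. Cells are an MV4-11 line made resistant to SYK inhibition, seeded at 500 per well onto compound-containing plates.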
For CC1=CC(=O)C2C(C)(C)CCC[C@]2(C)[C@H]1CC[C@H](C)CC(=O)O (stereo partly drawn), the Potency was “inactive”.
For CC1CC(=O)C2=C(O1)OC1(C)CCC3C(C)(C)C4OC4C(=O)C3(C)C1C2 (stereo not drawn), the Potency was “inactive”.
N[C@@H](Cn1ccc(=O)c(O)c1)C(=O)O showed a viability, % of control of 98% [at 4.97 µM].
In the case of Nc1ccn([C@H]2O[C@@H](CO)[C@H](O)[C@H]2O)c(=O)n1, the Potency is reported as 1.46 µM (active).
Work on CC1OC(OC2C(CO)OC(OCC3OC(OC(=O)C45CCC(C)(C)CC4C4=CCC6C7(C)CCC(OC8OC(CO)C(O)C(OC9OC(CO)C(O)C(O)C9O)C8O)C(C)(C)C7CCC6(C)C4(C)CC5)C(O)C(O)C3O)C(O)C2O)C(O)C(O)C1OC1OC(CO)C(O)C(O)C1O (stereo not drawn) yielded a viability, % of control of 88.5% [at 9.25 µM].
With Cc1cccc(N(C)C(=S)Oc2ccc3c(c2)CCC3)c1 the Potency was 18.4 µM (active).
In the case of c1cc(NC2CCNCC2)nc(-c2cnc3ccccn23)c1, the Potency is reported as 0.0206 µM (active).
With CC1OC2OC3C(OCC(O)C3O)OC(=O)C34CCC(C)(C)CC3C3=CCC5C6(C)CC(O)C(OC7OC(CO)C(O)C(O)C7OC7OCC(OC(=O)CC(C)(O)CC(=O)OC1C(OC1OCC(O)C(O)C1O)C2O)C(O)C7O)C(C)(CO)C6CCC5(C)C3(C)CC4O (stereo not drawn) the Potency was 1.78 µM (active).
In the case of O=C(O)CCc1nccc2c1[nH]c1ccccc12, the Potency is reported as 23.1 µM (active).
In the case of CC(C)CC(=O)OC1OC=C(CO[C@@H]2O[C@H](CO)[C@@H](O)[C@H](O)[C@H]2O)C2CC(O)C(O)(CO)C12 (stereo partly drawn), the Potency is reported as “inactive”.
Work on C[C@@H]1O[C@@H](O[C@H]2[C@H](O)[C@@H](O[C@@H]3O[C@H](CO)[C@@H](O)[C@H](O[C@@H]4O[C@H](CO)[C@@H](O)[C@H](O)[C@H]4O)[C@H]3O)[C@H](O[C@H]3CC[C@@]4(C)C(=CC[C@@H]5C4CC[C@@]4(C)C5C[C@@H]5OC6(CC[C@@](C)(CO[C@@H]7O[C@H](CO)[C@@H](O)[C@H](O)[C@H]7O)O6)[C@@H](C)[C@@H]54)C3)O[C@@H]2CO)[C@H](O)[C@H](O)[C@H]1O (stereo partly drawn) yielded a viability, % of control of 94.3% [at 9.25 µM].
With CC12CC34CC(O)C5C(CO)(CO)CC(=O)CC5(C)C3CC1C2C4 (stereo not drawn) the Potency was “inactive”.
In the case of O=C(O)c1cc(N(Cc2ccc(C3CCCCC3)cc2)C(=O)c2ccc(Oc3ccccc3)cc2)ccc1O, the Potency is reported as 16.4 µM (active).
For C=C1C(=O)O[C@@H]2CC(C)=C([C@@H](C)CCCO)[C@@H](OC(=O)C(C)C)[C@H]12, the Potency was 4.04 µM (active).
In the case of COc1cc(O[C@@H]2O[C@H](CO[C@H]3OC[C@](O)(CO)[C@H]3O)[C@@H](O)[C@H](O)[C@H]2O)cc(OC)c1O, the Potency is reported as “inactive”.
For C[N+]1(CC2COC(c3ccccc3)(c3ccccc3)O2)CCCCC1 (stereo not drawn), the Potency was 10 µM (active).
For COc1cc(/C=C/c2cc(O)cc(O[C@@H]3O[C@H](CO)[C@@H](O)[C@H](O)[C@H]3O)c2)ccc1O, the Potency was “inactive”.
For CCCCC1CCN(CCCN2C(=O)CCc3ccccc32)CC1, the Potency was 2.59 µM (active).
In the case of COc1ccc2cc1Oc1ccc(cc1)CC1c3cc(c(OC)cc3CCN1C)Oc1c(OC)c(OC)c(OC)c3c1C(C2)N(C)CC3 (stereo not drawn), the Potency is reported as 10 µM (active).
For CC(C)(C)c1ccc(-c2nc3c(N4CCN(Cc5ccc6nccnc6c5)CC4)cccc3[nH]2)cc1, the Potency was 8.2 µM (active).
With O=C(Nc1cccc([N+](=O)[O-])c1)c1cccc(S(=O)(=O)N2CCCCCC2)c1 the Potency was 6.51 µM (active).
In the case of CCOC(=O)c1cc2ccc(O)cc2oc1=O, the Potency is reported as 14.6 µM (active).
With COc1ccc(Sc2ccc(NC(=O)c3ccccc3Cl)cc2C#N)cc1 the Potency was 25.9 µM (active).
In the case of C=C1C(=O)OC2/C=C(/C)C3=CC(=O)C(C)(CC(OC(=O)/C(C)=C/COC(C)=O)C12)O3 (stereo not drawn), the Potency is reported as 0.796 µM (active).
In the case of O=c1[nH]ccc2nc(-c3ccc(CN4CCC(c5nc(-c6ccccn6)n[nH]5)CC4)cc3)c(-c3ccccc3)cc12, the Potency is reported as 9.2 µM (active).
With CCC(C)C(=O)O[C@H]1[C@H](O)[C@@]2(COC(C)=O)C(CC1(C)C)C1=CCC3[C@@]4(C)CC[C@H](O[C@@H]5O[C@H](C(=O)O)[C@@H](O)[C@H](O)[C@H]5O)[C@@](C)(CO)C4CC[C@@]3(C)[C@]1(C)C[C@@H]2O (stereo partly drawn) the Potency was 3.48 µM (active).
With Cc1nc2sccn2c(=O)c1CCN1CCC(=C(c2ccc(F)cc2)c2ccc(F)cc2)CC1 the Potency was 11.9 µM (active).
For COCC1OC(n2cnc3c(=O)[nH]cnc32)C(O)C1O (stereo not drawn), the Potency was “inactive”.
